Records with an inconclusive call do not appear. A structure can be active in one record and inactive in another. Calls of active or inactive are those of the source. Unless noted, calls come from the whole dose curve; as a rule, active = well fitted curve in the direction sought with a large enough effect; inconclusive = small, poorly fitted or top-dose-only effect, or another doubt; inactive = no such curve, though single readings can be large; an effect the other way counts as inactive or inconclusive.

A short description of experiment [1]: qHTS for Inhibitors of Plasmodium falciparum (DD2) proliferation (AID 504314).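 Note: parasite DNA measured by SYBR Green fluorescence after red cell lysis.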 The procedure, abridged: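 SYBR Green growth assay: 72 h compound exposure of infected red cells (2.5% hematocrit, 0.3% parasitemia), then lysis and overnight dye staining, fluorescence 485/535 nm. Values scaled between DMSO and 0.29 uM artemisinin controls.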
A general note: In qHTS, concentration-response curves come from the screen itself.

Experiment [2] can be described thus: qHTS for Inhibitors of Plasmodium falciparum (GB4) proliferation (AID 504315). Note: nearly all actives have a fitted effect of over 50% in size. The gist of the method: (§1)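 Parasite growth measured as SYBR Green DNA fluorescence (ex 485, em 535 nm) after overnight lysis following 72 h culture at 37 °C, 0.3% parasitemia, 2.5% hematocrit. Values normalized against DMSO and 0.29 uM artemisinin controls, with plate-stack correction.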

The nature of experiment [3]: qHTS for Inhibitors of Plasmodium falciparum (7G8) proliferation (AID 504316). Note: series mostly up to about 6.7 µM; nearly all actives have a fitted effect of over 65% in size. The gist of the method: as §1
The nature of experiment [4]: qHTS for Inhibitors of Plasmodium falciparum (HB3) proliferation (AID 504318). Note: nearly all actives have a fitted effect of over 60% in size. The gist of the method:
as §1

Experiment [5] in a line: qHTS for Inhibitors of Plasmodium falciparum (CP250) proliferation (AID 504320). The gist of the method: as §1
Experiment [6] deals with Atrial natriuretic peptide receptor 1 (Homo sapiens) (UniProt P16066). Kind of experiment: Natriuretic polypeptide receptor (hNpr1) antagonism - Pilot CMLD screen (AID 1347052; calls by dose curve;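 note: cGMP level read as GloSensor luciferase luminescence after agonist stimulation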; note: potency is the fitted concentration of half-maximal effect).
Chain of Atrial natriuretic peptide receptor 1 (Homo sapiens) (P16066 whole entry, looked up): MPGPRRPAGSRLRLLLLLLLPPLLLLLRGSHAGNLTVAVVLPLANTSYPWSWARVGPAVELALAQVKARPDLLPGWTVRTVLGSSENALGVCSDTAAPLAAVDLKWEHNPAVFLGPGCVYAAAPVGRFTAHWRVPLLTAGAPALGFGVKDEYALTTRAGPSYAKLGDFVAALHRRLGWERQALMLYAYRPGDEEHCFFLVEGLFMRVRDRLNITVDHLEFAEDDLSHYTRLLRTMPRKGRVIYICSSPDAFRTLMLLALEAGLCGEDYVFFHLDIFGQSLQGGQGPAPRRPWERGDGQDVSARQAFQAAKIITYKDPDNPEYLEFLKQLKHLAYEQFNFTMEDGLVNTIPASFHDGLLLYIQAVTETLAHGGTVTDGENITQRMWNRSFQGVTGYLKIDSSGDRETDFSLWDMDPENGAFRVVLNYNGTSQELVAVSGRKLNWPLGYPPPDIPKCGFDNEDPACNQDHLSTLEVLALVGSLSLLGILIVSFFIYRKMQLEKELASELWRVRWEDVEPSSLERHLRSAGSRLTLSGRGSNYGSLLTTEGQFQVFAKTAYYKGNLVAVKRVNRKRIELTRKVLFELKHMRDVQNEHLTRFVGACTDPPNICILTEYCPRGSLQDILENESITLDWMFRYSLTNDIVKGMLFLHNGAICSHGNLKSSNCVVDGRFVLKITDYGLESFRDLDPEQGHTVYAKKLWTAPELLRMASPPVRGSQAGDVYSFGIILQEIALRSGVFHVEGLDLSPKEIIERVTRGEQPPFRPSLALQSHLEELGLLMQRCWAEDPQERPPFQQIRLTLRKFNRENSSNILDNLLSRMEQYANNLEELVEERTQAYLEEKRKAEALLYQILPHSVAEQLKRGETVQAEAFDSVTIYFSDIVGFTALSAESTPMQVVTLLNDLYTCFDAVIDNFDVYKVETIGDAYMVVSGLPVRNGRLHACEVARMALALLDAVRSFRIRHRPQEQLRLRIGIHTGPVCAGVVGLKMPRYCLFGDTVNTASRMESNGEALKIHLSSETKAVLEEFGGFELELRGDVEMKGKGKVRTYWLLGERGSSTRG

Regarding `C#CCN1C(=O)[C@@]2(CC(C)=CC[C@@H](C)O2)c2ccccc21`, the Potency result in experiment [1], in experiment [2], in experiment [3], in experiment [4], in experiment [5] and in experiment [6] was “inactive” each time.
For the compound `COc1ccc2c(c1)O[C@H](c1ccc3c(c1)OCO3)[C@@H](OC(=O)NCc1ccc3c(c1)OCO3)C2=O`, the Potency result in experiment [1], in experiment [2], in experiment [3], in experiment [4], in experiment [5] and in experiment [6] was “inactive” each time.
In the case of `COC(=O)CCCC1=CC2=CC(=O)C(C)(OC(=O)c3cccs3)C(=O)C2=CN1Cc1ccco1` (configuration not stated), the Potency result in experiment [1], in experiment [2], in experiment [3], in experiment [4], in experiment [5] and in experiment [6] was “inactive” in each case.
Consider `C=C(C)CCCN1C=C(C(C)=O)C(c2ccccc2)NC1=O` (configuration not stated), for which the Potency result in experiment [1], in experiment [2], in experiment [3], in experiment [4], in experiment [5] and in experiment [6] was “inactive” in each case.
For the compound `COC(=O)C(C(C)=O)[C@@H](NC(=O)OC(C)(C)C)c1ccccc1` (some centres not stated), the Potency result in experiment [1], in experiment [2], in experiment [3], in experiment [4], in experiment [5] and in experiment [6] was “inactive” in each case.
`COC(=O)CCCC1=CC2=CC(=O)C(C)(O)C(=O)C2=CO1` (configuration not stated): the Potency entry in experiment [1], in experiment [2], in experiment [3], in experiment [4], in experiment [5] and in experiment [6] was “inactive” in each case.
Turning to `C=CCN1c2ccccc2[C@]23CCC(=O)N(CCOC)C2=NC(C(=O)OC)=C(C(=O)OC)[C@H]13`, the Potency entry in experiment [1], in experiment [2], in experiment [3], in experiment [4], in experiment [5] and in experiment [6] was “inactive” each time.
As for `CCCCCCCc1cc2ccccc2c2c(C(C)=O)c(-c3ccccc3)c(C(=O)OC)n12`, the Potency result in experiment [1], in experiment [2], in experiment [3], in experiment [4], in experiment [5] and in experiment [6] was “inactive” each time.
As for `O=C1NC[C@H](c2ccccc2)N1`, the Potency entry in experiment [1], in experiment [2], in experiment [3], in experiment [4], in experiment [5] and in experiment [6] was “inactive” throughout.
As for `COC(=O)C1=C(C)N(Cc2ccccc2)C(=S)NC1c1ccc(Br)cc1` (configuration not stated), the Potency entry in experiment [1], in experiment [2], in experiment [3], in experiment [4], in experiment [5] and in experiment [6] was “inactive” in each case.
Turning to `CC(=O)OC[C@H]1O[C@H](CC=NO[C@@H](C)c2cn([C@H](CO)Cc3ccccc3)nn2)C=C[C@@H]1OC(C)=O`, the Potency result in experiment [1], in experiment [2], in experiment [3], in experiment [4], in experiment [5] and in experiment [6] was “inactive” throughout.
As to `COCC1=Cc2cc3c(cc2C(C(C(=O)OC)C(=O)OC)N1C(=O)OC)OCO3` (configuration not stated), the Potency entry in experiment [1], in experiment [2], in experiment [3], in experiment [4], in experiment [5] and in experiment [6] was “inactive” throughout.
Regarding `C=CCN1C=C2C(=O)C(C)(OC(=O)c3ccc(OC)cc3)C(=O)C(c3ccco3)=C2C=C1CCCC` (configuration not stated), the Potency entry in experiment [1], in experiment [2], in experiment [3], in experiment [4], in experiment [5] and in experiment [6] was “inactive” in each case.
With `CCCCc1nc2c(c3c1C[C@H](C)OC3)CN(S(=O)(=O)c1ccc(NC(C)=O)cc1)CC2`, the Potency entry in experiment [1], in experiment [2], in experiment [3], in experiment [4], in experiment [5] and in experiment [6] was “inactive” in each case.
Consider `CCN1C(N(C)CCOC)=NC(c2cccc(F)c2)C(C(=O)OC)=C1C` (configuration not stated), for which the Potency entry in experiment [1], in experiment [2], in experiment [3], in experiment [4], in experiment [5] and in experiment [6] was “inactive” throughout.
As for `O=C1[C@H]2[C@@H]3[C@@H](O)[C@H](O)CC(=NOCc4ccccc4)[C@H]3CC[C@H]2C(=O)N1C[C@@H]1CCCO1`, the Potency result in experiment [1], in experiment [2], in experiment [3], in experiment [4], in experiment [5] and in experiment [6] was “inactive” throughout.
Take `COC(=O)CC=C[C@H](C)[C@@H](NC(=O)C(F)(F)F)c1ccccc1Br`: the Potency result in experiment [1], in experiment [2], in experiment [3], in experiment [4], in experiment [5] and in experiment [6] was “inactive” each time.
On to `C=CC1=C2C=C(C3CC3)N(CC3CC3)C=C2C(=O)C(C)(OC(=O)c2ccco2)C1=O` (configuration not stated), for which the Potency entry in experiment [1], in experiment [2], in experiment [3], in experiment [4], in experiment [5] and in experiment [6] was “inactive” throughout.
For the compound `COC1=CC2C(=O)C(C1=O)C1c3ccccc3CC21` (configuration not stated), the Potency result in experiment [1], in experiment [2], in experiment [3], in experiment [4], in experiment [5] and in experiment [6] was “inactive” each time.
For `CCOC(=O)CN1C(=O)NC(c2cccc(F)c2)C(C(=O)OC)=C1C` (configuration not stated), the Potency entry in experiment [1], in experiment [2], in experiment [3], in experiment [4], in experiment [5] and in experiment [6] was “inactive” in each case.
In the case of `C[C@@H]1C=CCC(=O)OC[C@H](C)C(=O)OC[C@H]2O[C@H]1C=C[C@H]2O`, the Potency result in experiment [1], in experiment [2], in experiment [3], in experiment [4], in experiment [5] and in experiment [6] was “inactive” each time.
As to `C=CCCCN1C=C(C(=O)OCC)C(c2ccccc2)NC1=O` (configuration not stated), the Potency entry in experiment [1], in experiment [2], in experiment [3], in experiment [4], in experiment [5] and in experiment [6] was “inactive” each time.
For `CC=COC(=O)N[C@@H](c1cccc(C)c1)[C@]1(C(=O)OCC)CCCC1=O`, the Potency entry in experiment [1], in experiment [2], in experiment [3], in experiment [4], in experiment [5] and in experiment [6] was “inactive” in each case.
Turning to `COC(=O)C(C(=O)OC)C1c2ccccc2C=C(C2CC2)N1C(=O)OC` (configuration not stated), the Potency result in experiment [1], in experiment [2], in experiment [3], in experiment [4] and in experiment [5] was “inactive” each time. Moreover, the Potency in experiment [6] was 531 nM (active) and inactive.
For the compound `COC(=O)C1=C(C)N(Cc2ccccc2)C(=O)NC1c1ccccc1` (configuration not stated), the Potency result in experiment [1], in experiment [2], in experiment [3], in experiment [4], in experiment [5] and in experiment [6] was “inactive” throughout.
As for `Cc1cc(C)c2c(c1)CO[C@H]([C@H](O)CO)[C@H]2C=Cc1ccccc1`, the Potency result in experiment [1], in experiment [2], in experiment [3], in experiment [4], in experiment [5] and in experiment [6] was “inactive” in each case.
As to `COC(=O)CCCC1=CC2=CC(=O)C(C)(OC(=O)c3cccs3)C(=O)C2=CN1CCCOC(C)C` (configuration not stated), the Potency entry in experiment [1], in experiment [2], in experiment [3], in experiment [4], in experiment [5] and in experiment [6] was “inactive” throughout.

These data come from PubChem BioAssay (NCATS).
